Active and inactive are the calls of the source. Unless noted, no rule for the calls is given here.
How the values were obtained:
[1] = system: Wnt5a (protein binding on small-molecule microarray); assay: Wnt5a binders on small-molecule microarray, primary screen, biophysical, 635/667 nm fluorescence (AID 1142); details: 635 nm fluorescence, higher = more signal;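 also: fluorescence read at 667 nm with signal to noise per printed feature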
[2] = cell viability in Huh7 cells, primary screen, cytotoxicity control for HCV replication inhibitor project, CellTiter-Glo luminescence, basal, 48 h (AID 1143); details: Huh7 HCV replicon, higher = more signal, called active from +8 up or from −8 down;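 also: Huh7 hepatoma cells carrying a hepatitis C replication reporter with no stimulus; test concentration not given here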
[3] = P. aeruginosa biofilm formation inhibitors, primary screen, PAO1 strain, BacTiter-Glo luminescence, LB-PBS (AID 1144); details: 12 h, higher = more signal
[4] = CREB reporter modulators without forskolin, primary screen, cell-based, PC12, CRE-LacZ reporter, unstimulated (AID 1145); details: no forskolin, luminescence, 4.5 h, higher = more signal, called active from +8 up or from −8 down
[5] = CREB reporter modulators under forskolin, primary screen, cell-based, PC12, CRE-LacZ reporter, forskolin-stimulated (AID 1146); details: luminescence, 4.5 h, higher = more signal, called active from +8 up or from −8 down;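 also: PC12 cells with 6xCRE LacZ reporter stimulated by forskolin 10 µM; beta-galactosidase reporter signal reflecting CREB driven transcription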
[6] = target: Streptavidin (Streptomyces avidinii) (UniProt P22629); assay: streptavidin binders on small-molecule microarray, primary screen, artefact control for SMM compound annotation, biophysical, 635/667 nm fluorescence (AID 1147); details: streptavidin binding, higher = more signal;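 also: signal reflects streptavidin binding to arrayed compounds as a control protein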
[7] = small-molecule binders of probe aInhba, primary screen, biochemical, small-molecule microarray, 635/667 nm fluorescence (AID 1148); details: higher = more signal;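 also: score merges 667nm spot fluorescence with signal-to-noise for antibody binding to printed compounds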
[8] = target: Torsin-1A (Homo sapiens) (UniProt O14656); assay: torsin A binders from cell lysate, primary screen, small-molecule microarray, wild-type, 635/667 nm (AID 1149); details: COS7 hTOR1A-WT lysate, 635 nm fluorescence, higher = more signal
[9] = target: Torsin-1A (Homo sapiens) (UniProt O14656); assay: small-molecule binders of mutant TOR1A in lysate, primary screen, cell lysate, small-molecule microarray, COS7 lysate, 635/667 nm fluorescence (AID 1150); details: COS7 hTOR1A mutant lysate, 635 nm fluorescence, higher = more signal;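 also: score pools 667 nm emission and signal to noise measuring lysate protein binding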
[10] = system: Sonic hedgehog protein (Shh); assay: small-molecule binders of Shh protein, primary screen, biochemical, small-molecule microarray, 635/667 nm fluorescence (AID 1151); details: small-molecule microarray binding, 635 nm fluorescence; higher = more signal;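 also: Shh protein binding to compounds spotted on small-molecule microarray slides; score combines spot fluorescence intensity with signal-to-noise across triplicate slides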

Chain of Streptavidin (Streptomyces avidinii) (P22629 whole entry, looked up): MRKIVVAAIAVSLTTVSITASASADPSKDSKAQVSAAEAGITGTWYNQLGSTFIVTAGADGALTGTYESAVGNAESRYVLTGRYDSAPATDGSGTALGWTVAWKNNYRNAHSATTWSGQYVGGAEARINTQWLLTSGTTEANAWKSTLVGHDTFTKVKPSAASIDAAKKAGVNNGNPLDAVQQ
Chain of Torsin-1A (Homo sapiens) (O14656 whole entry, looked up): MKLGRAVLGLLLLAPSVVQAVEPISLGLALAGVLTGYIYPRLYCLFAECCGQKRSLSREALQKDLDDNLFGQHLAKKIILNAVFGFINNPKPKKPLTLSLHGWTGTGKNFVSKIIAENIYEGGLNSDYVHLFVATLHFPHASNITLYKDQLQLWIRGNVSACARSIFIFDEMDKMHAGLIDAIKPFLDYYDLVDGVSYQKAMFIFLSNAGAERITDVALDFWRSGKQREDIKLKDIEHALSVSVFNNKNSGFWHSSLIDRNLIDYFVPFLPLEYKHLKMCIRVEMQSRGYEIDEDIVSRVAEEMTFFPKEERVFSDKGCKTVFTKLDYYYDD

SMILES | composite z-score [1] | z-score [2] | z-score [3] | z-score [4] | z-score [5] | composite z-score [6] | composite z-score [7] | composite z-score [8] | composite z-score [9] | composite z-score [10]
COC(=O)[C@@]1(Cc2ccc(F)cc2)[C@H]2c3cc(C(=O)N4CCCC4)n(CCSCCO)c3C[C@H]2CN1C(=O)c1ccccc1 | 0.0841 | -1.11 (inactive) | -0.375 (inactive) | 0.397 (inactive) | 1.13 (inactive) | -0.383 | -0.0477 | -0.319 | 0.301 | -0.697
[N-]=[N+]=NCc1ccccc1C[C@]1(C(=O)N2CCCCC2)COC(c2ccc(OCCCO)cc2)=N1 | 0.114 | -4.72 (inactive) | -0.919 (inactive) | 1.93 (inactive) | 1.43 (inactive) | 0.997 | -0.441 | 0.555 | 0.278 | 0.349
COc1ccc(CCNC(=O)[C@@]2(C)c3ccccc3C(=O)N(Cc3ccc(OC(F)(F)F)cc3)[C@H]2c2ccc(CO)cc2)cc1 | 0.887 | -4.18 (inactive) | 0.175 (inactive) | -0.179 (inactive) | 0.175 (inactive) | -0.535 | -0.166 | 0.43 | 1.43 | 1.23
Cc1ccc(S[C@]2(C(=O)NC3CC3)CC(=O)N(C3Cc4ccccc4C3)[C@@H]2c2ccc(CO)cc2I)cc1 | -0.547 | -2.23 (inactive) | 0.714 (inactive) | 0.919 (inactive) | 2.86 (inactive) | -0.441 | 0.0051 | 0.909 | 0.701 | 0.209
O=C1N(Cc2ccccc2)Cc2ccccc2C[C@@]12COC(c1ccc(OCCCO)cc1)=N2 | 0.165 | -5.94 (inactive) | 1.31 (inactive) | 1.45 (inactive) | -2.33 (inactive) | -0.0644 | 0.108 | 0.356 | 0.695 | 0.0301
C=C(CCCC)C(=O)CC[C@H](OC(=O)c1ccccc1-c1ccccc1C(=O)O)c1cccc(OCCO)c1 | -0.151 | -0.548 (inactive) | -0.77 (inactive) | 0.434 (inactive) | 5.04 (inactive) | -0.352 | -0.179 | 0.259 | 0.114 | 0.847
CCOC(=O)C[C@H]1[C@H](OC(=O)c2cc3ccccc3oc2=O)[C@@H](NC(=O)Cc2ccc(OC)cc2)c2cc(OCCCO)ccc2N1C(=O)Cc1ccc(OC)cc1 | 0.0746 | -1.5 (inactive) | -0.783 (inactive) | -0.0558 (inactive) | -1.59 (inactive) | 0.55 | -0.185 | 0.332 | 0.839 | 1.27
CO[C@H]1O[C@H](CO)[C@@H](OC(=O)Nc2ccccc2)[C@@H]2OC(=O)[C@@H](Cc3ccccc3)C/C=C/C[C@H](Cc3ccccc3)C(=O)O[C@@H]12 | 0.129 | -0.0611 (inactive) | -0.213 (inactive) | -0.403 (inactive) | -0.656 (inactive) | -0.304 | -0.0719 | 0.433 | 1.93 | 0.591
CN1C(=O)C2C=CC(C(O)c3ccc([N+](=O)[O-])cc3)N(Nc3ccccc3)C2C1=O (stereo not given) | 0.288 | 0.349 (inactive) | -0.898 (inactive) | 0.0535 (inactive) | -0.323 (inactive) | 1.65 | 0.179 | 0.0754 | 0.317 | -0.0538
Cc1ccc(S[C@]2(C(=O)NC(C)C)CC(=O)N(Cc3ccccc3)[C@@H]2c2ccc(CO)cc2I)cc1 | -0.114 | -1.99 (inactive) | 1.2 (inactive) | 0.0548 (inactive) | 0.0831 (inactive) | -0.864 | -0.128 | -0.782 | 0.0888 | -0.421
COC(=O)[C@H]1N=C(c2ccc(OCCCO)cc2)O[C@H]1c1ccccc1N=[N+]=[N-] | 0.563 | -2.38 (inactive) | -0.17 (inactive) | 1.18 (inactive) | 0.226 (inactive) | 0.489 | 0.317 | 0.698 | 0.175 | -0.207
COCCOC(=O)N1C(=O)[C@@]2(c3ccccc31)[C@H](C(=O)Nc1nc3ccccc3s1)[C@H]1C(=O)O[C@H](c3ccccc3)[C@H](c3ccccc3)N1[C@@H]2c1ccccc1OCCO | 0.0847 | -3.65 (inactive) | -0.457 (inactive) | -0.207 (inactive) | -0.144 (inactive) | 1.39 | 0.379 | 0.282 | 0.781 | 0.733
C=C(C)C1CN([C@H](CO)c2ccccc2)C(=O)/C1=C\c1ccccc1 (stereo not given in full) | -0.0623 | -4.75 (inactive) | 1.3 (inactive) | 2.04 (inactive) | -0.391 (inactive) | -0.0971 | -0.0719 | 0.0321 | 0.343 | 0.633
CN1C(=O)C2C(C1=O)C1C=C(CCCO)C2C(C2CC2)N1C (stereo not given) | 0.0748 | -2.56 (inactive) | 0.189 (inactive) | 0.0295 (inactive) | -0.984 (inactive) | -0.45 | 0.0543 | -0.427 | -0.454 | -0.685

Reference: PubChem BioAssay
